Consider 14 molecules from PubChem BioAssay (NCATS).

Assay [1] can be described thus: qHTS profiling of the MIPE4 collection as inhibitors of Plasmodium falciparum (3D7) proliferation (AID 743344).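 Note: scaled between DMSO vehicle wells and 0.29 µM artemisinin as full inhibition.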 To be noted: P. falciparum 3D7 in erythrocytes, SYBR Green DNA fluorescence, 72 h; at 28.5 µM. A digest of the protocol: (§1)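 Erythrocytes infected with P. falciparum (0.3% parasitemia, 2.5% hematocrit) incubated with compounds 72 h at 37 C, 5% CO2. Lysis with saponin/Triton buffer containing SYBR Green I, overnight at room temperature in the dark; DNA fluorescence (485/535 nm) normalised to 0.29 uM artemisinin and DMSO.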
(In general: In qHTS, concentration-response curves come from the screen itself.)

The nature of assay [2]: qHTS profiling of the MIPE4 collection as inhibitors of Plasmodium falciparum (DD2) proliferation (AID 743345). To be noted: P. falciparum Dd2 in erythrocytes, SYBR Green DNA, 72 h; at 28.5 µM unless noted. The procedure, abridged: as §1
A short description of assay [3]: qHTS profiling of the MIPE4 collection as inhibitors of Plasmodium falciparum (DD2) proliferation (Rep 2) (AID 743346). To be noted: P. falciparum Dd2 in erythrocytes, SYBR Green DNA, 72 h; at 28.5 µM. The procedure, abridged: as §1
A short description of assay [4]: qHTS profiling of the MIPE4 collection as inhibitors of Plasmodium falciparum (HB3) proliferation (AID 743347).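 Note: plate controls were DMSO vehicle wells for no effect and artemisinin wells for full effect.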 To be noted: P. falciparum HB3 in erythrocytes, SYBR Green DNA, 72 h; at 28.5 µM. The procedure, abridged: as §1
Assay [5] in a line: High-throughput drug toxicity screening in the BPDCN cell line Gen2.2 (AID 1224824).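 Note: cells exposed to compounds for 48 h before reading.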 To be noted: Gen2.2 BPDCN cells; at 45.8 µM (top of the series). The procedure, abridged: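 Seed 500 exponentially growing Gen2.2 cells/well; add compounds by pin tool; incubate 48 h, 37 °C, 5% CO2; add CellTiter-Glo, 15 min RT; read luminescence. % activity vs DMSO (100%) and bortezomib (0%).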

Assay [6] in a line: qHTS profiling for inhibitors of Plasmodium falciparum (3D7) proliferation (AID 743322).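 Note: infected erythrocytes exposed to compound for 72 h before lysis; 100% = DMSO vehicle wells and 0% = 0.29 µM artemisinin.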 To be noted: P. falciparum 3D7 proliferation; at 28.7 µM (top of the series) unless noted. The procedure, abridged:
as §1

A short description of assay [7]: qHTS profiling for inhibitors of Plasmodium falciparum (DD2) proliferation (AID 743323). To be noted: lower = more inhibition; at 28.7 µM (top of the series) unless noted. The procedure, abridged: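 Parasite DNA quantified by SYBR Green fluorescence (ex 485, em 535 nm) after saponin/Triton lysis and overnight dark incubation. Cultures: 0.3% parasitemia, 2.5% hematocrit, 72 h, 37 C; data scaled between DMSO and 0.29 uM artemisinin.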

Assay [8] can be described thus: qHTS profiling for inhibitors of Plasmodium falciparum (HB3) proliferation (AID 743324; active = well fitted curve in the direction sought with a large enough effect; an effect the other way counts as inactive or inconclusive;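 note: 100% = DMSO vehicle wells and 0% = artemisinin-treated control wells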). To be noted: Plasmodium falciparum HB3 blood-stage proliferation; at 28.7 µM (top of the series) unless noted. A digest of the protocol:
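P. falciparum HB3 grown in erythrocytes (0.3% parasitemia, 2.5% hematocrit final) with compound for 72 h at 37 C, 5% CO2. Parasite DNA detected by SYBR Green after saponin/triton lysis overnight; normalized to 0.29 uM artemisinin and DMSO.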

Assay [9] can be described thus: qHTS Assay for Identifying Gametocytocidal Compounds (AID 743244; active = well fitted curve in the direction sought with a large enough effect; an effect the other way counts as inactive or inconclusive;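 note: % is set by controls: 0 for no effect and ±100 for the full control effect; actives lower the fluorescent signal which means gametocytes are killed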). To be noted: P. falciparum 3D7 stage III-V gametocytes, alamarBlue, 72 h; max response: stronger effect = lower value. The procedure, abridged:
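P. falciparum 3D7 stage III–V gametocytes (20,000 cells/well) were exposed to compounds for 72 h at 37 °C, 5% CO2. AlamarBlue was then added for 24 h; decreased resorufin fluorescence (Ex 525/Em 598 nm) indicated loss of viability.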

Assay [10] can be described thus: Immunotoxin (SS1P) sensitization/mitigation study. Vehicle arm (DMEM) (AID 1159513).

Records with an inconclusive call do not appear. Activity calls are given as the source filed them. Unless noted, the rule behind the calls is not given here.

For `C=C[C@@H]1CN2CCC1C[C@@H]2[C@@H](O)c1ccnc2ccccc12` (stereo partly specified), in assay [1], the parasite growth, % of DMSO control was determined as 15.2%. Also, the parasite growth remaining, % of DMSO control (lower = more inhibition) in [2] is 21.4%. Further, in assay [3], the parasite growth, % of control (lower = inhibition) is 45.8%. In [4], this molecule showed a growth, % of control of 17.3%. The cell viability, % of control (lower = more cytotoxic) in assay [5] turned out to be 220%.

Molecule `CC(C)(O)C(=O)Nc1ccc([N+](=O)[O-])c(C(F)(F)F)c1` yielded a parasite growth, % of DMSO control in assay [1] of 82.8%. Moreover, the parasite growth remaining, % of DMSO control (lower = more inhibition) in assay [2] worked out at 97.4%. The parasite growth, % of control (lower = inhibition) in assay [3] is 70.6%. The molecule further came in with a growth, % of control in assay [4] of 79%. Also, in assay [5], the cell viability, % of control (lower = more cytotoxic) turned out to be 21%.

Take `CC1=C(O)C(=O)C=C2C1=CC=C1[C@@]2(C)CC[C@@]2(C)[C@@H]3C[C@](C)(C(=O)O)CC[C@]3(C)CC[C@]12C`: the parasite growth, % of DMSO control in [1] amounted to 8.49%. In addition, the parasite growth remaining, % of DMSO control (lower = more inhibition) in [2] was 7.57%. In addition, the parasite growth, % of control (lower = inhibition) in assay [3] was found to be 16.2%. The molecule further showed a growth, % of control in assay [4] of 8.31%. The cell viability, % of control (lower = more cytotoxic) in assay [5] was determined as 12.3%.

With `CC(C)[C@H]1C(=O)N[C@H](CO)Cc2c[nH]c3cccc(c23)N1C`, in [6], the remaining parasite growth % (stronger effect = lower value) came to 107%. Further, in [7], the activity, percent of control was found to be 97.3%. The molecule further returned a remaining proliferation (% of control), lower = more inhibition in assay [8] of 80%. The parasite growth, % of DMSO control in [1] came out at 87.1%. In addition, in assay [2], the parasite growth remaining, % of DMSO control (lower = more inhibition) was 97.6%. In addition, in [3], the parasite growth, % of control (lower = inhibition) is 147%. This molecule yielded a growth, % of control in [4] of 88.8%. Besides, the cell viability, % of control (lower = more cytotoxic) in assay [5] was found to be 391%.

As to `CN1[C@H]2CC(O)C[C@H]1[C@H]1O[C@H]12` (stereo partly specified), the parasite growth, % of DMSO control in [1] is 11.1%. Besides, the parasite growth remaining, % of DMSO control (lower = more inhibition) in assay [2] stood at 12.2%. The parasite growth, % of control (lower = inhibition) in assay [3] stood at 28.8%. For the same molecule, in assay [4], the growth, % of control stood at 7.31%. For the same molecule, the cell viability, % of control (lower = more cytotoxic) in assay [5] is 21.9%.

Turning to `CC1=NN=C(c2ccc(N)cc2)c2cc3c(cc2C1)OCO3`, the max response in assay [9] is 7.34% (inactive). The same molecule had a parasite growth, % of DMSO control in assay [1] of 133%. Besides, the parasite growth remaining, % of DMSO control (lower = more inhibition) in assay [2] turned out to be 108%. Further, the parasite growth, % of control (lower = inhibition) in [3] worked out at 93%. For the same molecule, in [4], the growth, % of control stood at 685%. For the same molecule, the cell viability, % of control (lower = more cytotoxic) in assay [5] was found to be 244%.

`O=C1C=CC[C@@H]2[C@H]3CCCN4CCC[C@@H](CN12)[C@@H]34`: the parasite growth, % of DMSO control in assay [1] amounted to 101%. The parasite growth remaining, % of DMSO control (lower = more inhibition) in assay [2] came out at 99.7%. The parasite growth, % of control (lower = inhibition) in assay [3] came out at 86.7%. The molecule also gave a growth, % of control in [4] of 97.5%. Moreover, in assay [5], the cell viability, % of control (lower = more cytotoxic) turned out to be 126%.

In assay [1], `COc1ccc(C(=O)c2c(C)n(CCN3CCOCC3)c3cc(I)ccc23)cc1` gave a parasite growth, % of DMSO control of 44.6%. The parasite growth remaining, % of DMSO control (lower = more inhibition) in assay [2] was 85%. The parasite growth, % of control (lower = inhibition) in assay [3] is 35.4%. Also, in [4], the growth, % of control turned out to be 33.7%. Further, in assay [5], the cell viability, % of control (lower = more cytotoxic) was determined as 4.27%.

In turn, `CC(=Cc1csc(C)n1)[C@@H]1C[C@H]2O[C@]2(C)CCC[C@H](C)[C@@H](O)[C@@H](C)C(=O)C(C)(C)[C@@H](O)CC(=O)O1` came in with a parasite growth, % of DMSO control in assay [1] of 15.3%. In addition, the parasite growth remaining, % of DMSO control (lower = more inhibition) in assay [2] stood at 15.7%. Besides, in assay [3], the parasite growth, % of control (lower = inhibition) is 35.2%. The same molecule returned a growth, % of control in assay [4] of 16.9%. Moreover, in assay [5], the cell viability, % of control (lower = more cytotoxic) was found to be 50.2%.

In the case of `O=c1[nH]c2ccc(Cl)cc2c(N[C@@H]2CN3CCC2CC3)c1-c1nc2ccccc2[nH]1`, in assay [1], the parasite growth, % of DMSO control was 5.05%. Moreover, in [2], the parasite growth remaining, % of DMSO control (lower = more inhibition) came to 5.74%. In assay [3], the parasite growth, % of control (lower = inhibition) came to 8.84%. The growth, % of control in assay [4] was 2.7%. Besides, the cell viability, % of control (lower = more cytotoxic) in [5] amounted to 2.72%.

`C[C@@]12OC(=O)[C@]1([C@@H](O)[C@@H]1C=CCCC1)NC(=O)[C@H]2CCCl`: the parasite growth, % of DMSO control in [1] turned out to be 4.78%. Further, in assay [2], the parasite growth remaining, % of DMSO control (lower = more inhibition) is 7.57%. In addition, the parasite growth, % of control (lower = inhibition) in assay [3] came to 10.7%. This molecule also came in with a growth, % of control in [4] of 5.21%. In addition, the cell viability, % of control (lower = more cytotoxic) in assay [5] was 5.68%.

`CC(=O)N(C)c1cccc(-c2ccnc3c(C(=O)c4cccs4)cnn23)c1`: in assay [1], the parasite growth, % of DMSO control is 44.9%. Also, the parasite growth remaining, % of DMSO control (lower = more inhibition) in assay [2] was determined as 66.2%. In addition, the parasite growth, % of control (lower = inhibition) in [3] was found to be 51.9%. This molecule also returned a growth, % of control in assay [4] of 50.4%. Besides, in assay [5], the cell viability, % of control (lower = more cytotoxic) came out at 111%.

Take `O=C1CCCC2=C1C(c1[nH]ncc1Cl)N=C(Nc1nc3ccccc3o1)N2` (stereo unspecified): the Potency result in assay [10] was “inactive”.

Regarding `Cc1cnc(Nc2ccc(OCCN3CCCC3)cc2)nc1Nc1cccc(S(=O)(=O)NC(C)(C)C)c1`, in assay [10], the Potency result was “inactive”.
